# According to PubChem BioAssay AID1159580 (chemical genetic matrix, 2015):
# The campaign covered roughly 5,500 compounds. About 2,000 (36%) were called active. About 18% were inconclusive and are not listed. The list shows a part of the results. A number with no mark means an inactive call. Cut-off read from the data, not from the text of the source: active = normalized growth mostly below about 0.91 (no sharp cut-off); inconclusive = no clear call, values can overlap the other calls; inactive = mostly above about 0.92.
# Assay: chemical genetic growth profiling, strain panel (AID 1159580);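 note: tested at 20 µM; growth read once vehicle control cultures reached saturation at 30 °C; 1 = growth at the plate median or of vehicle wells; lower values mean less growth of the strain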
# Settings: growth OD
# [1] = S. cerevisiae deletion strains, locus YAL013W, strain DEP1, hits give low values
# [2] = S. cerevisiae deletion strains, locus YBR229C, strain ROT2, hits give low values
# [3] = S. cerevisiae deletion strains, locus YCL061C, strain MRC1, hits give low values
# [4] = S. cerevisiae deletion strains, locus YDL101C, strain DUN1, hits give low values
# [5] = S. cerevisiae deletion strains, locus YDR150W, strain NUM1, hits give low values
# [6] = S. cerevisiae deletion strains, locus YEL061C, strain CIN8, hits give low values
# [7] = S. cerevisiae deletion strains, locus YGR078C, strain PAC10, hits give low values
# [8] = S. cerevisiae deletion strains, locus YHR030C, strain SLT2, hits give low values
# [9] = S. cerevisiae deletion strains, locus YHR087W, strain rtc3, hits give low values
# [10] = S. cerevisiae deletion strains, locus YJL187C, strain SWE1, hits give low values
# [11] = S. cerevisiae deletion strains, locus YJR043C, strain POL32, hits give low values
# [12] = S. cerevisiae deletion strains, locus YJR075W, strain HOC1, hits give low values
# [13] = S. cerevisiae deletion strains, locus YKL190W, strain CNB1, hits give low values
# [14] = S. cerevisiae deletion strains, locus YLR039C, strain RIC1, hits give low values
# [15] = S. cerevisiae deletion strains, locus YLR058C, strain SHM2 (second series), hits give low values
# [16] = S. cerevisiae deletion strains, locus YLR085C, strain ARP6, hits give low values
# [17] = S. cerevisiae deletion strains, locus YLR262C, strain YPT6, hits give low values
# [18] = S. cerevisiae deletion strains, locus YML094W, strain GIM5, hits give low values
# [19] = S. cerevisiae deletion strains, locus YMR219W, strain ESC1, hits give low values
# [20] = S. cerevisiae deletion strains, locus YMR263W, strain SAP30, hits give low values
# [21] = S. cerevisiae deletion strains, locus YNL153C, strain GIM3, hits give low values
# [22] = S. cerevisiae deletion strains, locus YNL298W, strain CLA4 (second series), hits give low values
# [23] = S. cerevisiae deletion strains, locus YNL322C, strain KRE1, hits give low values
# [24] = S. cerevisiae deletion strains, locus YNR030W, strain Alg12, hits give low values
# [25] = S. cerevisiae deletion strains, locus YOL006C, strain TOP1, hits give low values
# [26] = S. cerevisiae deletion strains, locus YPL055C, strain LGE1, hits give low values
# [27] = S. cerevisiae deletion strains, locus YPL241C, strain CIN2, hits give low values
# [28] = S. cerevisiae deletion strains, locus YPR135W, strain CTF4, hits give low values
# [29] = S. cerevisiae strains, strain wild type, hits give low values
structure (smiles),measurement,setting,value
COc1cc([N+](=O)[O-])c(OC)cc1SCC(=O)NNC(=O)c1cc(OC)c(OC)c(OC)c1,normalized growth,[1],0.982
same,normalized growth,[2],1.01
same,normalized growth,[3],0.981
same,normalized growth,[4],0.968
same,normalized growth,"S. cerevisiae deletion strains, locus YDL134C, strain PPH21, hits give low values",0.991
same,normalized growth,[5],0.942
same,normalized growth,[6],0.941
same,normalized growth,[7],0.978
same,normalized growth,"S. cerevisiae deletion strains, locus YGR229C, strain SMI1, hits give low values",1.01
same,normalized growth,[8],0.963
same,normalized growth,[9],1.03
same,normalized growth,[10],1.01
same,normalized growth,[11],0.983
same,normalized growth,[12],1.01
same,normalized growth,[13],0.999
same,normalized growth,[14],0.974
same,normalized growth,[15],0.999
same,normalized growth,[16],0.946
same,normalized growth,[17],1.04
same,normalized growth,[18],1.01
same,normalized growth,[19],1.01
same,normalized growth,[20],0.987
same,normalized growth,[21],0.988
same,normalized growth,[22],0.937
same,normalized growth,[23],0.98
same,normalized growth,[24],0.999
same,normalized growth,[25],0.931
same,normalized growth,[26],1.01
same,normalized growth,[27],0.939
same,normalized growth,[28],0.904
same,normalized growth,[29],1.02
COC(=O)Cc1cc(OC)c(OC)cc1[N+](=O)[O-],normalized growth,[1],1.01
same,normalized growth,[2],0.998
same,normalized growth,[3],1.02
same,normalized growth,[4],1.01
same,normalized growth,[5],1.01
same,normalized growth,[6],0.953
same,normalized growth,[7],1.03
same,normalized growth,[8],1.07
same,normalized growth,[9],1.1 [resistant] (active)
same,normalized growth,[10],0.983
same,normalized growth,[11],1
same,normalized growth,[12],0.997
same,normalized growth,[13],0.978
same,normalized growth,[14],1.16
same,normalized growth,[15],0.991
same,normalized growth,[16],0.982
same,normalized growth,[17],1.15
same,normalized growth,[18],0.997
same,normalized growth,[19],1
same,normalized growth,[20],1
same,normalized growth,[21],1.01
same,normalized growth,[22],0.977
same,normalized growth,[23],1.01
same,normalized growth,[24],0.985
same,normalized growth,[25],0.977
same,normalized growth,[26],0.974
same,normalized growth,[27],1.01
same,normalized growth,[28],1.03
same,normalized growth,[29],0.972
COc1ccc([N+](=O)[O-])c(OC)c1C(N)=O,normalized growth,[1],1.02
same,normalized growth,[2],1.03
same,normalized growth,[3],1.06
same,normalized growth,[4],1.06
same,normalized growth,[5],1.04
same,normalized growth,[6],0.995
same,normalized growth,[7],1.04
same,normalized growth,[8],1.11
same,normalized growth,[9],0.964
same,normalized growth,[10],1.02
same,normalized growth,[11],1.06
same,normalized growth,[12],1.02
same,normalized growth,[14],1.03
same,normalized growth,[15],0.997
same,normalized growth,[16],1.03
same,normalized growth,[17],0.989
same,normalized growth,[18],0.98
same,normalized growth,[19],1.02
same,normalized growth,[20],1.02
same,normalized growth,[21],1.04
same,normalized growth,[22],1.02
same,normalized growth,[23],1.01
same,normalized growth,[24],1.03
same,normalized growth,[26],1.01
same,normalized growth,[27],1.02
same,normalized growth,[28],1.12
